Assay results taken from ChEMBL document CHEMBL4888484, “Replenishing the malaria drug discovery pipeline: Screening and hit evaluation of the MMV Hit Generation Library 1 (HGL1) against asexual blood stage Plasmodium falciparum ,using a nano luciferase reporter read-out” (2022).
The campaign covered roughly 150,000 compounds. About 540 (0.36%) showed an effect of 50% or more. The sample holds strong results, similar compounds and a random draw of the others, so the mix is not that of the screen.

Tested on: Plasmodium falciparum
Assay: Primary screen in NF54 nanoGlo assay, in single point, at 2uM, 72h; a lower Z score goes with more inhibition
Assay type: functional, Erythrocyte
Conditions: timepoint 72 hour

Compound	% Inhibition [%]	Z score
COCc1ncc(C)n1CC1CN(C(=O)CCc2ccccc2)C1	-10	1.37
Cc1cc(-c2c(C)sc(C)c2S(=O)(=O)N2CCOCC2)on1	-8	1.45
O=C1C2CCCCN2C(=O)N1CC(O)COc1ccc(F)cc1 (stereo unspecified)	-5	0.77
Cc1ccc(CCC(=O)NC(c2ccccc2)C(C)C(=O)O)o1 (stereo unspecified)	5	-0.67
CNC(=O)[C@H](CNC(=O)c1ccc(=O)[nH]n1)Cc1ccc(F)cc1C	-8	1.4
c1ccc2c(N3CCCC3)nc(N3CCN(C4CCCCC4)CC3)nc2c1	-5	0.7
COc1ccc2c(c1)C(=O)N(Cc1ccccc1)C(=O)C2(C)C	-10	1.06
CC(O)CC(C)(C)CNC1CCCc2occc21 (stereo unspecified)	36	0.84
O=S(=O)(c1ccc(F)c(Cl)c1)N1CC[C@H](Oc2ccncc2Cl)C1	72	-13.57
CC(C)(C)OC(=O)N1CCC[C@@H]1CNC1CC1	-7	0.86
Fc1cccnc1N1CCOC2(CCC2)C1	-15	1.72
O=C(Nc1cccnc1)c1cccc(Oc2cccc(C(F)(F)F)c2)c1	-13	1.85
Cc1nc(CNC[C@H](O)c2ccc(Cl)c(F)c2)cs1	10	-1.19
Cc1nc(-n2cnnc2)ccc1-c1cc(O)cc(CC[C@H]2CCCCN2)c1	-7	0.8
COc1cc(C)c2[nH]c3c(c(=O)c2c1)CN(CC(=O)Nc1ccc2c(c1)OCO2)CC3	44	-0.61
CCOc1ccc(Nc2c3ccccc3nc3ccccc23)cc1	81	-10.53
O=C(c1cnn(Cc2ccccc2)c1)N1CCC[C@@H]1CO	5	-0.66
Cn1ncc2c1CCC[C@@H]2NCCc1ccccc1O	-5	0.59
CC[C@H](C)NC(=O)COc1ccc(Cl)cc1C(N)=O	-8	0.84
CCN1CCN(c2c(CN(C(=O)Nc3cccc(F)c3)C(C)C)c(C)nn2-c2cccc(F)c2)CC1	3	-0.41
Cc1noc2ncnc(N3CCCC3CC(O)c3cnn(C)c3)c12 (stereo unspecified)	4	-0.69
Cc1ccc(-c2ncc(CN3CCCC4(C3)OCCO4)s2)o1	-5	0.88
CC1(C)[C@H]2CC=C(CCNc3nc(-c4ccncc4)nc4c3CNC4)[C@@H]1C2	0	-0.03
